From the supplement of paper PMC7411054

Tests used:
Conditions in all cases: treatment time: 24 h
[1] = tested on: A549-ACTB-RAB5A; assay: lowest phenotypically active concentration; higher = less potent
In short: (§1)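 Live-cell features were measured per well and normalised to solvent control wells after fifteen gene-edited A549, HepG2 and WPMY1 reporter lines had been treated for 24 h at 0.3, 1, 3 or 9 µM in four wells each. A condition was deviating when ≥3 of 4 wells sat beyond the 95th percentile of control Euclidean distances. It was reproducible when the median replicate Pearson correlation exceeded the 95th percentile of non-replicates. Phenotypic activity demanded both.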

[2] = tested on: A549-GM130-SQSTM1; assay: as above
In short: as §1

[3] = tested on: WPMY1-GM130-SQSTM1; assay: as above
In short: as §1

[4] = tested on: A549-ACTB-RAB5A; assay: phenotypically active (imaging signature differs from DMSO and reproducible) at any of 0.3-9 uM (binary (1 = active, 0 = inactive)); higher = active
In short: as §1

[5] = tested on: A549-CANX-COX4; assay: as above
In short: as §1

[6] = tested on: A549-GM130-SQSTM1; assay: as above
In short: as §1

[7] = tested on: A549-TP53BP1-CLTA; assay: as above
In short: as §1

[8] = tested on: A549-TUBA1B-RELA; assay: as above
In short: as §1

[9] = tested on: HepG2-ACTB-RAB5A; assay: as above
In short: as §1

[10] = tested on: HepG2-CANX-COX4; assay: as above
In short: as §1

[11] = tested on: HepG2-GM130-SQSTM1; assay: as above
In short: as §1

[12] = tested on: HepG2-TP53BP1-CLTA; assay: as above
In short: as §1

[13] = tested on: HepG2-TUBA1B-RELA; assay: as above
In short: as §1

[14] = tested on: WPMY1-ACTB-RAB5A; assay: as above
In short: as §1

[15] = tested on: WPMY1-CANX-COX4; assay: as above
In short: as §1

[16] = tested on: WPMY1-GM130-SQSTM1; assay: as above
In short: as §1

[17] = tested on: WPMY1-TP53BP1-CLTA; assay: as above
In short: as §1

[18] = tested on: WPMY1-TUBA1B-RELA; assay: as above
In short: as §1

SMILES	lowest phenotypically active concentration [1] [µM]	lowest phenotypically active concentration [2] [µM]	lowest phenotypically active concentration [3] [µM]	phenotypically active [4]	phenotypically active [5]	phenotypically active [6]	phenotypically active [7]	phenotypically active [8]	phenotypically active [9]	phenotypically active [10]	phenotypically active [11]	phenotypically active [12]	phenotypically active [13]	phenotypically active [14]	phenotypically active [15]	phenotypically active [16]	phenotypically active [17]	phenotypically active [18]
O=C(CCCCCCC(=O)Nc1ccc([C@H]2O[C@@H](CSc3nc(-c4ccccc4)c(-c4ccccc4)o3)C[C@@H](c3ccc(CO)cc3)O2)cc1)NO [Tubacin]	9	9	3	1 (active)	0 (inactive)	1 (active)	0 (inactive)	0 (inactive)	0 (inactive)	0 (inactive)	0 (inactive)	0 (inactive)	0 (inactive)	1 (active)	1 (active)	1 (active)	1 (active)	1 (active)
CC[C@H](Nc1ncnc2[nH]cnc12)c1nc2cccc(F)c2c(=O)n1-c1ccccc1 [idelalisib]	9			1 (active)	0 (inactive)	0 (inactive)	0 (inactive)	0 (inactive)	0 (inactive)	0 (inactive)	0 (inactive)	0 (inactive)	0 (inactive)	1 (active)	0 (inactive)	0 (inactive)	0 (inactive)	0 (inactive)
CC(=O)S[C@@H]1CC2=CC(=O)CC[C@]2(C)[C@H]2CC[C@@]3(C)[C@@H](CC[C@@]34CCC(=O)O4)[C@H]12 [spironolactone]	9		9	1 (active)	0 (inactive)	0 (inactive)	0 (inactive)	0 (inactive)	0 (inactive)	0 (inactive)	0 (inactive)	0 (inactive)	0 (inactive)	0 (inactive)	0 (inactive)	1 (active)	0 (inactive)	0 (inactive)
